Hits are enriched below; roughly 12% of the tested compounds scored in any of these assays.
Sfp inh: Sfp phosphopantetheinyl transferase inhibition. Potency, µM, without a hit: largest response in the series, negative = inhibition, hits mostly inhibitors. hit rate 3.5% among 310,000. Q9F4F7. Biochemical Sfp PPTase activity, qHTS. AID 1490;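 note: the enzyme is Sfp with the accession as filed and its product quenches rhodamine fluorescence; 0% = enzyme reaction without inhibitor and -100% = no enzyme wells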
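Buffer: 50 mM Hepes-Na pH 7.6, 10 mM MgCl2, 0.01% Nonidet P-40, 0.01% BSA. Enzyme 15 nM, pre-exposed to compound 15 min; substrates then added and fluorescence change tracked over 30 min.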
G9a inh: blocks human histone lysine methyltransferase G9a | Q96KQ7 | G9a H3K9 monomethylation, AlphaScreen, 2 h | Potency, µM (doses to about 102 µM), without a hit: at the top dose activity, negative = inhibition, most hits filed as inhibitors | hit rate 8.8% among 350,000 | AID 504332; note: % is set by controls: 0 for no effect and ±100 for the full control effect; nearly all actives have a fitted effect of over 75% in size
Target sequence (Q96KQ7 913-1193 limits assumed): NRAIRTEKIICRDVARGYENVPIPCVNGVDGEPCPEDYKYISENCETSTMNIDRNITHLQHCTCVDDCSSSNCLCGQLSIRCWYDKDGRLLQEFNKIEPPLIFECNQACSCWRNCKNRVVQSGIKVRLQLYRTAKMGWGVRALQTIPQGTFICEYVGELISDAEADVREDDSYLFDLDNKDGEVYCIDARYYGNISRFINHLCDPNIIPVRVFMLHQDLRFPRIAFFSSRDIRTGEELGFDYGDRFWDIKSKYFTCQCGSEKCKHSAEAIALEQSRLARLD
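Enzyme 20 nM + cpd, 15 min RT; add b-H3K9 pep 500 nM / SAM 20 uM; 2 h RT; anti-H3K9me1 Ab 0.5 ug/mL + SA donor / anti-rabbit acceptor beads 20 ug/mL each, 10 min; AlphaScreen read.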
PLK1 PBD block: inhibitors of human PLK1 polo-box domain binding; P53350; Plk1 PBD binding of FITC phosphopeptide, fluorescence polarization; Potency, µM, for inactives: max response, negative = inhibition, usual class: inhibitors; hit rate 2.8% among 360,000; AID 720504; note: series mostly up to about 57 µM; % is set by controls: 0 for no effect and ±100 for the full control effect; nearly all actives have a fitted effect of over 65% in size
BAZ2B inh: BAZ2B (human) inhibition | Q9UIF8 | AlphaScreen BAZ2B-H3K14Ac peptide displacement | Potency, µM (top dose mostly 114 µM), without a hit: top-dose activity change, negative = inhibition, actives largely listed as inhibitors | hit rate 4.4% among 360,000 | AID 504333; note: % is set by controls: 0 for no effect and ±100 for the full control effect; nearly all actives have a fitted effect of over 60% in size
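AlphaScreen luminescence quantifies BAZ2B engagement of H3K14Ac peptide; the protein and biotinylated peptide are both at 50 nM final, buffer PBS pH 7.4 with 0.01% Tween-20, all steps at room temperature.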
HP1b binding inh: blocks HP1-beta chromodomain binding to methylated histone tails | AlphaScreen HP1-beta / biotin-H3K9me3 peptide binding | Potency, µM (series often up to 114 µM), for inactives: at the top dose activity change, negative = inhibition, most hits filed as inhibitors | hit rate 0.56% among 390,000; note: nearly all actives have a fitted effect of over 70% in size
Target sequence (P83916 whole entry, looked up): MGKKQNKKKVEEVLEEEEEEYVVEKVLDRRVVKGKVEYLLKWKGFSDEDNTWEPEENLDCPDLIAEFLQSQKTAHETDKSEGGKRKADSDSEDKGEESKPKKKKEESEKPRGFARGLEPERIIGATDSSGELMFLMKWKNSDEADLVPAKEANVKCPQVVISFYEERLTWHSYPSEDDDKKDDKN
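Compound inhibition of the preformed complex between 50 nM HP1-beta and 50 nM biotinylated H3K9me3 peptide was read by AlphaScreen. Buffer was PBS pH 7.4 with 0.01% Tween-20. Incubations ran 30 min at room temperature, with 10 ug/mL donor/acceptor beads.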
JMJD2A Tudor inh: inhibitors of human JMJD2A Tudor domain. O75164. AlphaScreen JMJD2A-Tudor / H3K4me3 peptide binding. Potency, µM (top dose mostly 114 µM), without a hit: at the top dose activity change, negative = inhibition, most hits filed as inhibitors. hit rate 4.4% among 390,000; note: % is set by controls: 0 for no effect and ±100 for the full control effect; nearly all actives have a fitted effect of over 50% in size
* hit, by the source's call; ? = inconclusive; · = no result shown; [ ] = dose if it differs, or a comment. Calls come from the whole dose curve; as a rule, active = well fitted curve in the direction sought with a large enough effect; inconclusive = small, poorly fitted or top-dose-only effect, or another doubt; inactive = no such curve, though single readings can be large; an effect the other way counts as inactive or inconclusive. Potency is the fitted concentration of half-maximal effect.

SMILES	Sfp inh	G9a inh	PLK1 PBD block	BAZ2B inh	HP1b binding inh	JMJD2A Tudor inh
CC(C)CCC1CC(CSC(=N)N)OC1=O (stereo unspecified)	-16%	6%[59 µM]	-14%	0%	62%	-12%[57.1 µM]
O=C(CC1SC(=O)N(c2ccccc2)C1=O)Nc1ccccc1 (stereo unspecified)	?	?	11µM*	-36%	-4%	-34%
COc1ccccc1C1/C(=C(/O)c2ccccc2)C(=O)C(=O)N1CC(C)C (stereo unspecified)	4%	?	-9%	1%	12%	?
CC1=NN(C(C#N)c2ccccc2C)C(C)(C)C1 (stereo unspecified)	18%	1%	-3%	-14%	44%	1%
Cc1ccccc1NC(=O)CNc1ccccc1C(=O)NCc1ccco1	-4%	40µM*	-6%	-26%	19%	-30%
COc1ccc(CN2C(=NC(=O)C3CCCO3)SC3CS(=O)(=O)CC32)cc1 (stereo unspecified)	13%	25%	1%	-1%	50%	0%
CC(=O)Oc1ccc2c(=O)c(Oc3ccccc3)c(C)oc2c1OC(C)=O	?	3.2µM*	-20%	-5%	38%	?
O=C(c1cnccn1)N1CCC[C@@]2(CCN(c3ccncc3)C2)C1	-14%	26%[12.7 µM]	·	·	·	·
COc1ccccc1CNc1nc(C)c(C(C)=O)s1	?	11µM*	15µM*	?	-19%	-23%
Cc1cccc(C(=O)Nc2cccc(OCc3cc(=O)n4ccccc4n3)c2)c1	·	2%[59 µM]	·	4%	11%[57 µM]	-4%
COc1ccc(C2c3[nH]c4ccccc4c3CCN2Cc2cccn2-c2ncccn2)cc1C (stereo unspecified)	56µM*	18%[0.501 µM]	-6%	35µM*	?	?
COc1ccc(-c2nc3c(C)cc(Br)cn3c2Cc2cccc(Cl)c2)cc1OC	·	·	-12%	·	·	·
Cc1n[nH]c(=S)n1-c1ccc(Cl)cc1	-17%	?	?	-2%	36%	2.5µM*
Clc1ccccc1-c1nnc(SCc2nc(-c3ccccc3)no2)n1-c1ccccc1	·	-19%[59 µM]	·	-22%	28%	-19%
CC(C)OC(=O)c1sc2nc(-c3ccccc3)ccc2c1N	-18%	·	-3%	5%	44%	19%
CC1=CC(C)[C@@H]2COC(c3ccc(O)cc3)[C@H]1C2C (stereo partly specified)	7%	8%[2.33 µM]	-11%	-13%	10%	-25%
O=C(COc1ncnc2ccccc12)N1CCN(S(=O)(=O)c2ccc(Cl)cc2)CC1	2%	-10%[59 µM]	30µM*	0%	-9%	?
CCN1CCN(c2cc(C)c3cc(NC(=O)c4ccncc4)ccc3n2)CC1	-4%	?	-9%	4%	-6%	-32%
CCCc1nc2sc3ccccc3c(=O)c2c(=O)n1Cc1ccco1	28µM*	?	-26%	?	15%	-28%[57.1 µM]
COc1ccccc1N1CCN(C(=O)c2sc3nc(C)nc(N4CCN(c5ccccn5)CC4)c3c2C)CC1	-8%	25µM*	-13%	?	-2%	?
Cc1ccc(CNCc2ccc3c(c2)OCO3)cc1	-3%	13µM*	-3%	?	?	1.4µM*
Cc1cc(SCC(=O)c2ccc3c(c2)OCO3)nc2ccccc12	?	?	-14%	9%	54%	-4%
COc1ccc(N2CCN(C(=O)c3cccc(Br)c3)CC2)c([N+](=O)[O-])c1	5%	?	27µM*	40µM*	?	22µM*
CC(C)c1ccc(N2C(=O)CC(Sc3ncccn3)C2=O)cc1 (stereo unspecified)	23%	4%[59 µM]	-10%	4%	100%	-1%
CCOC(=O)c1c(NC(=O)COc2ccc(CC)cc2)sc2c1CCCC2	·	-3%[59 µM]	·	12%	43%	14%
SMILES	Sfp inh	G9a inh	PLK1 PBD block	BAZ2B inh	HP1b binding inh	JMJD2A Tudor inh
O=C(O)CCc1ccc(-c2ccc(Cl)cc2)n1CCC(=O)O	-14%	1%[59 µM]	-21%	-38%	31%	-36%
Cc1ccc(N2C(S)=C(C#N)C(=O)NC23CCCCC3)cc1	20µM*	28µM*	-24%	-9%	19%	-22%[57.1 µM]
CCOC(=O)C1C(=O)CC(=O)C(C(=O)OCC)C1c1ccc(O)cc1 (stereo unspecified)	·	·	-3%	·	·	·
CCOc1ccc(S(=O)(=O)NCCC(=O)NCC(c2ccco2)N2CCCCC2)cc1 (stereo unspecified)	·	16%[12.7 µM]	-6%	7%	21%	-14%
O=S(=O)(Nc1ccc(O)c2ccccc12)c1ccc(F)cc1	·	·	27µM*	·	?	50µM*
O=C(Oc1cccc2cccnc12)c1ccco1	-22%	26%[59 µM]	-7%	71µM*	28%	-17%
C(=N\Nc1nc(-c2ccccc2)cs1)/c1cccnc1	56µM*	?	-13%	?	-9%	?
COc1ccc(C)cc1NC(=O)CSc1nnc(-c2ccco2)n1Cc1ccco1	-19%	56µM*	-12%	-36%	-19%	?
COc1ccc(NS(=O)(=O)c2cc(NC(=O)c3ccccc3)ccc2N2CCOCC2)cc1	·	·	-1%	·	22%	-29%
CCOC(=O)c1cc(CC)sc1NC(=O)CN1CCN(C(=O)c2ccco2)CC1	40µM*	?	?	?	-15%	?
O=C(CCC1N=C2c3ccccc3N=C(SCc3ccc(F)cc3)N2C1=O)N1CCN(c2ccccc2)CC1 (stereo unspecified)	·	?	·	-27%	15%	-32%
Cc1ccc(OCC(=O)OCc2cc(=O)n3c(C)csc3n2)cc1	·	1%[59 µM]	·	-15%	22%	-11%
O=C(Nc1ccccc1F)c1ccc2c(Cl)c3c(nc2c1)CCC3	·	-27%[59 µM]	·	0%	24%	-10%
COc1ccc(Oc2nc3c(c(=O)n(C)c(=O)n3C)n2Cc2ccccc2Cl)cc1	·	3%[59 µM]	·	-8%	24%	-8%
COc1cc(-c2cc(C(=O)Nc3ccccc3N3CCOCC3)c3ccccc3n2)cc(OC)c1OC	9%	0%	-5%	-16%	31%	-24%
O=C1NC(c2ccccc2Br)=N/C1=C\c1ccco1	?	45µM*	-2%	-18%	4%	?
CCNC(=S)N/N=C/c1cn(Cc2ccc(F)cc2)c2ccccc12	-1%	8%[59 µM]	0%	?	-11%	?

Screens deposited in PubChem by National Center for Advancing Translational Sciences (NCATS).
